Results filed as inconclusive are left out. A call without a number means that no potency is given here. Values without a mark were called inactive. The source made the active and inactive calls. Calls come from the whole dose curve; as a rule, active = well fitted cell-killing curve with a large enough effect in the repeat runs; inconclusive = weak or mixed curves, or effect the other way; inactive = flat fitted curve, though single readings scatter.

This experiment in a line: cAMP Responsive Elements (CRE) small molecule antagonists, cell-based qHTS assay: qHTS cell viability counter screen (AID 2060913). Note: nearly all actives have a fitted effect of over 40% in size. The settings on record: CRE-bla HEK293T viability, CellTiter-Glo luminescence, 5 h; series mostly up to 92.4 µM. A digest of the protocol: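 Cytotoxicity read in the same wells as the CRE-bla HEK293T antagonist assay: after 3 h compound with 0.25 uM NKH477 final and 2 h beta-lactamase substrate, CellTiter-Glo luminescence measured.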
For `O=S(=O)(O)OOS(=O)(=O)O`, the Potency result was “inactive”.

Consider `CC[N+](=O)[O-]`, for which the Potency result is “inactive”. As for `CCCCC(CC)COP(=O)(Oc1ccccc1)Oc1ccccc1` (stereo not drawn), the Potency entry is “inactive”.

In the case of `CN(C)C(=O)Nc1cccc(C(F)(F)F)c1`, the Potency result is “inactive”. For `Cc1ccc2c(c1)C1CN(C)CCC1N2` (stereo not drawn), the viability change, negative = cytotoxic is -0.367% [at 18.9 µM]. In the case of `CCC1(C2=NCCN2)Cc2ccccc2O1` (stereo not drawn), the Potency entry was “inactive”.

With `CCC(COC(=O)c1cc(OC)c(OC)c(OC)c1)(c1ccccc1)N(C)C` (stereo not drawn), the Potency entry was “inactive”. On the same count and under the same terms, the value for `C[C@]12CCC(=O)C=C1CC[C@@H]1[C@@H]2CC[C@]2(C)C(=O)CC[C@@H]12` was “inactive”; that for `Oc1ccc2[nH]cc(CCCCN3CC=C(c4ccccc4)CC3)c2c1` was “inactive”.

On to `CNC(=O)Oc1c(C(C)(C)C)cc(C)cc1C(C)(C)C`, for which the Potency result is “inactive”. Turning to `CCN(CC)CCc1c[nH]c2ccccc12`, the Potency entry was “inactive”.

Regarding `CCOc1ccc(N)cc1`, the Potency entry was “inactive”. Same read-out and setting: the value for `O=[N+]([O-])O.O=[N+]([O-])O.[Cd]` was “inactive”; that for `Brc1ccc(Br)cc1` was “inactive”; that for `O=C1CN=C(c2ccccc2)c2cc([N+](=O)[O-])ccc2N1` was “inactive”. On the same count and under the same terms, the value for `c1ccc2c(c1)cc1ccc3cccc4ccc2c1c34` was “inactive”; that for `Oc1ccc(Cc2ccc(O)cc2)cc1` was “inactive”. On the same count and under the same terms, the value for `CCOC(=O)C(SP(=S)(OC)OC)c1ccccc1` (stereo not drawn) was “inactive”; that for `C=CCOCC1CO1` (stereo not drawn) was “inactive”. On to `[Cl][Sn]([Cl])([Cl])[Cl]`, for which the Potency result was “inactive”. As for `C[C@@H]1CC[C@H]2[C@@H](C)C(=O)O[C@@H]3O[C@@]4(C)CC[C@@H]1[C@]32OO4`, the Potency result was “inactive”. On the same count and under the same terms, the value for `COc1cc(CC(C)N)cc(OC)c1OC` (stereo not drawn) was “inactive”; that for `CC(C)=CC1C(C(=O)OCN2C(=O)C3=C(CCCC3)C2=O)C1(C)C` (stereo not drawn) was “inactive”.

Source of the values: PubChem BioAssay (Tox21).
